Compound activity from PubChem.
Pf growth 48h: inhibits P. falciparum growth in the first generation, 48 h; P. falciparum luciferase growth in erythrocytes, 48 h; Potency, µM (series often up to 28.7 µM), most hits filed as inhibitors; 310,000 compounds, 5.9% hits
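First compound was added to culture medium, then infected red cells at 0.1% parasitemia and 2% hematocrit (final). After incubation at 37 C under 5% CO2, luciferase detection reagent was dispensed and light output recorded.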
Cycloheximide cs: counter-screen hit for Shiga toxin inhibitors, cycloheximide. cell reporter, cycloheximide protein synthesis inhibition counterscreen. max response, %. 300,000 compounds, 12% hits. AID 2314; in the data active = max response mostly above about 13%, no sharp cut-off; inactive = mostly below about 14%; note: read at 38.3 µM for the half of the compounds with a filed dose
MARV entry inh: blocks Marburg virus binding to or entry into cells; Marburg virus pseudotyped entry inhibition, cell reporter; Potency, µM (highest dose often 37.8 µM), hits mostly inhibitors; 300,000 compounds, 1.8% hits; AID 540276; calls by dose curve; tested in HEK293 cells
Pf growth 96h: P. falciparum growth inhibition at 96 hour, primary screen for plastid delayed-death inhibitors; P. falciparum luciferase reporter growth, 96 h; Potency, µM (top dose mostly 28.7 µM), most hits filed as inhibitors; 320,000 compounds, 6.9% hits; AID 504834
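Plates of compound plus infected erythrocytes (2% hematocrit, 0.05% parasitemia final) incubate 96 hours, 37 C, 5% CO2. Detection reagent added; reduced luminescence from the parasites' luciferase reporter flags inhibition.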
Lassa entry inh: Lassa virus entry inhibition; Potency, µM (titrated, usually from 37.9 µM), hits mostly inhibitors; 300,000 compounds, 1.2% hits; AID 540256; Lassa virus pseudotype entry inhibition, cell reporter; calls by dose curve; tested in HEK293 cells; note: nearly all actives have a fitted effect of over 50% in size
Shiga inhibitor: Shiga toxin inhibition; inhibition, % at 38.7 µM; 290,000 compounds, 9.2% hits; Vero cells, Shiga toxin protein synthesis inhibition reporter; in the data active = inhibition mostly above about 28%, no sharp cut-off; inactive = mostly below about 43%
Each line names hits and unclear results; the compound was inactive in the other large screens. The list is not random: actives were taken first. Their share in the collection is about 19%. Unless noted, calls come from the whole dose curve; as a rule, active = well fitted inhibition curve with a large enough effect; inconclusive = small, poorly fitted or top-dose-only effect, or another doubt; inactive = no such curve, though single readings can be large or run the other way.

COc1ccc(CNC(=S)Nc2ccc(F)c(Cl)c2)cc1OC	Pf growth 48h inconclusive
CCN1C(=O)[C@H]2[C@@H](c3ccc(-c4ccc(F)cc4)cc3)N3CCCC[C@@]3(C(=O)OC)[C@H]2C1=O	Pf growth 48h 9.3µM, Pf growth 96h 13µM (no result: Cycloheximide cs, MARV entry inh, Lassa entry inh, Shiga inhibitor)
Nc1c(C(=O)CSc2nnnn2-c2ccccc2)c(=O)[nH]c(=O)n1C1CC1	none (no result: Pf growth 48h, Cycloheximide cs, Pf growth 96h, Shiga inhibitor)
Cc1cccc(N(C(=O)CCC(=O)Nc2cc(C)on2)C(C(=O)NC2CCCC2)c2cccnc2)c1 (centres undefined)	none (no result: Lassa entry inh)
Cc1ccc(Oc2c(C)nc(-c3ccccc3)[nH]c2=O)cc1	Pf growth 48h 1.04µM, MARV entry inh inconclusive, Pf growth 96h 1.65µM, Lassa entry inh inconclusive
CC(=O)SCC(C)C(=O)NCc1ccccc1 (centres undefined)	none (no result: Pf growth 48h)
COc1ccc(NS(=O)(=O)N2CCCCC2)cc1	none (no result: Pf growth 48h, Cycloheximide cs, Pf growth 96h, Shiga inhibitor)
CN1C(=O)c2ccc(NC(=O)CSc3ccccc3)cc2C1=O	Cycloheximide cs 28 (no result: MARV entry inh, Lassa entry inh)
COc1ccc(C2Nc3ccccc3C(=O)N2c2ccc(C)cc2)cc1Cn1nnc2ccccc21 (centres undefined)	Pf growth 48h 13µM, Cycloheximide cs 51, MARV entry inh inconclusive, Pf growth 96h inconclusive, Lassa entry inh inconclusive, Shiga inhibitor 53
CCSc1nc2sc3c(c2c(=O)n1-c1ccccc1)CCN(C)C3	Pf growth 48h 3.3µM (no result: MARV entry inh, Lassa entry inh, Shiga inhibitor)
CC(C)n1c(/N=C/c2ccccc2O)nc2ccccc21	MARV entry inh inconclusive, Pf growth 96h inconclusive
O=C(CN(c1ccccc1)S(=O)(=O)c1ccccc1)NCCSc1ccccn1	MARV entry inh inconclusive
Cc1ccc(/C=C/C(=O)Nc2ncc(C)s2)o1	Cycloheximide cs 47, Shiga inhibitor 69
CCN1CCN(c2ccc([N+](=O)[O-])cc2S(=O)(=O)N2CCOCC2)CC1	MARV entry inh inconclusive
O=C(NCCc1cccs1)C1CC(c2ccc([N+](=O)[O-])cc2)=NO1 (centres undefined)	Cycloheximide cs 59, Shiga inhibitor 77 (no result: MARV entry inh, Lassa entry inh)
COc1ccccc1-n1c(C)cc(/C=C2/C(=N)N3C(=NC2=O)SN=C3S(C)(=O)=O)c1C	Pf growth 48h inconclusive, Cycloheximide cs 24, Pf growth 96h inconclusive, Lassa entry inh inconclusive, Shiga inhibitor 116
CN(C)CCCNS(=O)(=O)c1ccc(N2CCC(c3ccc(Cl)cc3)=N2)cc1	Pf growth 48h 9.3µM (no result: MARV entry inh, Pf growth 96h, Lassa entry inh)
COC(=O)c1ccc(NC(=O)CC(=O)Nc2ccc(C(=O)OC)cc2)cc1	none (no result: MARV entry inh, Lassa entry inh)
N=C1C(c2nc3ccccc3s2)=C(O)CN1c1ccccc1	Cycloheximide cs 32.7
O=C(Cc1ccccc1)Nc1cc([N+](=O)[O-])ccc1N1CCOCC1	MARV entry inh inconclusive, Pf growth 96h inconclusive, Lassa entry inh inconclusive
Cc1ccc(-c2c[n+](CC(=O)Nc3nc(-c4ccc(F)cc4)cs3)c3n2CCC3)cc1	Pf growth 48h inconclusive, Pf growth 96h 3.7µM
COc1ccccc1OCC(=O)N/N=C/C=C/c1ccc([N+](=O)[O-])o1	Pf growth 48h 4.1µM, Cycloheximide cs 19, MARV entry inh inconclusive, Pf growth 96h 1.5µM, Lassa entry inh inconclusive
Cn1ncc([N+](=O)[O-])c1C(=O)Nc1nccs1	none
Cc1csc2ncc(C(=O)Nc3ccc4c(c3)OCCO4)c(=O)n12	Cycloheximide cs 59, Shiga inhibitor 117 (no result: MARV entry inh, Lassa entry inh)
CSc1nnc(-c2ccccc2SC)o1	Pf growth 48h inconclusive, MARV entry inh inconclusive
O=C1CC(c2ccccc2Cl)CC(O)=C1C=NCCCO (centres undefined)	none (no result: MARV entry inh, Lassa entry inh, Shiga inhibitor)
COC(=O)[C@@H](NC(=O)N1CCN(c2cccc(C(F)(F)F)c2)CC1)C(C)C	Pf growth 48h inconclusive, MARV entry inh inconclusive, Pf growth 96h inconclusive
COc1cc(/C=C2\N=C(C)OC2=O)cc(Cl)c1OC(C)=O	none (no result: MARV entry inh, Lassa entry inh)
O=C(NNC(=O)C12CC3CC(CC(O)(C3)C1)C2)c1ccccc1O	none (no result: MARV entry inh, Lassa entry inh)
CCc1nnc(NC(=O)C2Cc3ccccc3CN2S(=O)(=O)c2ccc(C)cc2)s1 (centres undefined)	Cycloheximide cs 37.5, Pf growth 96h inconclusive, Shiga inhibitor 59.3
Cn1cccc1Cc1nnc(SCC(=O)NC2CCCC2)n1-c1ccc(F)cc1	none (no result: Pf growth 48h, MARV entry inh, Lassa entry inh)
CCCCC(CC)COC(=O)c1ccccc1O (centres undefined)	none (no result: MARV entry inh, Lassa entry inh)
COCc1ccc([C@@H]2C[C@H]3CN(Cc4ccccc4C)C(=O)[C@]34CCCN24)o1	Cycloheximide cs 21, Pf growth 96h inconclusive, Shiga inhibitor 32 (no result: MARV entry inh, Lassa entry inh)
COc1ccc(OC)c(-c2csc(N(Cc3ccco3)C(=O)c3cccs3)n2)c1	Pf growth 48h 9.3µM, MARV entry inh inconclusive, Pf growth 96h inconclusive
Cc1ccc(S(=O)(=O)CC(=O)NCc2ccc(Cl)cc2)cc1	none (no result: Cycloheximide cs, Shiga inhibitor)
COc1ccccc1-c1cn[nH]c1-c1ccc(OCc2ccccc2F)cc1O	Pf growth 48h 7.4µM, Pf growth 96h 3.7µM, Lassa entry inh inconclusive
CC(=O)Nc1nc2n(n1)C(c1ccc(F)cc1)C=C(c1ccccc1)N2 (centres undefined)	Pf growth 48h inconclusive
Cc1ccc(C2(c3noc(CN4CCC(c5ccncc5)CC4)n3)CCCC2)cc1	Pf growth 48h inconclusive, MARV entry inh inconclusive, Pf growth 96h 11.7µM
Oc1ccccc1CNc1cnc2ccccc2c1	Cycloheximide cs 31, MARV entry inh inconclusive, Shiga inhibitor 32
CCN1CCN(CCCNC(=O)C(=O)c2c(C)[nH]c3ccccc23)CC1	none
Cc1ccc(S(=O)(=O)N(CC(=O)N2CCC(C(N)=O)CC2)c2cccc(C(F)(F)F)c2)cc1	none
Cc1scc(C(=O)N/N=C/c2ccc(OC(C)C)cc2)c1C	Cycloheximide cs 44.2, Lassa entry inh inconclusive, Shiga inhibitor 114.8 (no result: Pf growth 96h)
Cn1c(Cn2c(=O)sc3ccccc32)nnc1SCC(=O)N1CCc2ccccc21	Pf growth 96h 5.2µM (no result: MARV entry inh, Lassa entry inh)
CCOc1ccc(N(CC(=O)NC2CC3CCC2C3)S(=O)(=O)c2ccccc2)cc1 (centres undefined)	Pf growth 48h inconclusive, MARV entry inh inconclusive, Lassa entry inh 10µM
CCOC(=O)c1c(C)[nH]c(C(=O)N2CCCC(C(=O)c3ccccc3OC)C2)c1C (centres undefined)	Pf growth 48h inconclusive, Cycloheximide cs 12
Cc1cccn2c3c(c(=O)nc12)C(c1ccc(F)cc1)CC(=O)N3 (centres undefined)	none (no result: Pf growth 48h, Cycloheximide cs, MARV entry inh, Pf growth 96h, Shiga inhibitor)
CC(=O)Nc1ccc(OCC(=O)NC(C)c2ccc(F)cc2)cc1 (centres undefined)	none (no result: MARV entry inh, Lassa entry inh)
COc1ccccc1NC(=O)CCS(=O)(=O)c1ccc2nc(C)sc2c1	none (no result: Pf growth 48h, Cycloheximide cs, MARV entry inh, Pf growth 96h, Shiga inhibitor)
O=C(CCC(=O)Nc1ccccc1)N/N=C/c1ccncc1	Pf growth 48h inconclusive, Cycloheximide cs 23 (no result: MARV entry inh, Lassa entry inh)
CN(C)c1ccc(/C=N/N=C2/NC(=O)/C(=C/c3ccc([N+](=O)[O-])cc3)S2)cc1	Cycloheximide cs 28, MARV entry inh inconclusive, Lassa entry inh 2µM, Shiga inhibitor 54
COc1ccccc1N1CCN(C(=O)Oc2ccccc2)CC1	none (no result: Pf growth 96h)
CCc1c(C)nc2c(-c3ccccc3)c[nH]n2c1=O	MARV entry inh inconclusive
CCN(CC)C(=O)c1sc(NC(=O)C(Sc2ccccc2)c2ccccc2)c(C(=O)OC(C)C)c1C (centres undefined)	MARV entry inh inconclusive, Pf growth 96h 0.41µM, Lassa entry inh inconclusive (no result: Pf growth 48h)
Cc1ccc(NC(=O)/C=C/c2ccc3c(c2)OCO3)nc1	Cycloheximide cs 57, Pf growth 96h inconclusive, Shiga inhibitor 147
